Assay results reported in PubChem BioAssay AID1347419 (Sanford-Burnham Center for Chemical Genomics, 2020).
The campaign covered roughly 99,000 compounds. About 820 (0.83%) were called active. The full list was thinned out, with actives kept by preference. Unmarked numbers belong to inactive results.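 How the source made its calls: active means Z-score of -3 or lower, scaled per plate to the spread of control and sample wells; inactive means z-score above -3.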

These molecules were tested against Protein-tyrosine kinase 2-beta (Homo sapiens) (UniProt Q14289) (assay: Pyk2 FERM oligomerization blockers – Q293 cells, FERM NanoBiT luminescence, HTS, primary screen (AID 1347419;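 further: the deposit names both 25 µM and 10 µM; negative z-score means lost luminescence so less FERM oligomerization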)). Settings: stronger effect = lower value.
Sequence of Protein-tyrosine kinase 2-beta (Homo sapiens) (Q14289 whole entry, looked up): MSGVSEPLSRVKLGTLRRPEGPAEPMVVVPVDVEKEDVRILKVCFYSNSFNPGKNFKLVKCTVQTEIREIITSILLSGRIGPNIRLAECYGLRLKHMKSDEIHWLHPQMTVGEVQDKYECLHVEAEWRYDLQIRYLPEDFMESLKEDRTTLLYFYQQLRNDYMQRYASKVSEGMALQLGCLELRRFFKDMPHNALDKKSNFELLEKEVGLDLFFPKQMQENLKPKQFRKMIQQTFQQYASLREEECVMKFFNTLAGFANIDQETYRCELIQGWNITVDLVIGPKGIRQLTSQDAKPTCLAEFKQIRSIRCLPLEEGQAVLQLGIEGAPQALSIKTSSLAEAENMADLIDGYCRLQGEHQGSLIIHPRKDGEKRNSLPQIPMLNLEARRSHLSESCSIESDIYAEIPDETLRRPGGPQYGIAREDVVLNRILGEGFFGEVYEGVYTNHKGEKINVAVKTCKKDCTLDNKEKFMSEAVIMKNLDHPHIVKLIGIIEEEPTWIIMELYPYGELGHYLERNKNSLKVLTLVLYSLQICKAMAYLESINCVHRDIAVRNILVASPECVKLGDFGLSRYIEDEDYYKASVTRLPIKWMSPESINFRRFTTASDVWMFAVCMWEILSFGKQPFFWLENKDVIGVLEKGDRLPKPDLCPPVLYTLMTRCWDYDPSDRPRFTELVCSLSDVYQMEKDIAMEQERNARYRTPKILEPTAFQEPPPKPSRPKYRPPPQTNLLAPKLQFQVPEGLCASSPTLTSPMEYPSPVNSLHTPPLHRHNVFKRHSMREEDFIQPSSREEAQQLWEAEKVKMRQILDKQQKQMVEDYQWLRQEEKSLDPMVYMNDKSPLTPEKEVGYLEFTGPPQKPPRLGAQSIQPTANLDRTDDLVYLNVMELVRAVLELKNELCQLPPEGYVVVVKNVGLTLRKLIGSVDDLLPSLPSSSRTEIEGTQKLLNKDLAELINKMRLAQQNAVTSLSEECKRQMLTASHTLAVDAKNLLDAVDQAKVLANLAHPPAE
Parameters: dose or concentration left out as unconfirmed

Row | Compound | z-score
1 | O=C(COC(=O)c1ccccc1)Nc1ccc(Cl)cc1C(=O)c1ccccc1 | 0.02
2 | CCC(=NCc1ccco1)c1c(O)n(Cc2ccccc2)c(=O)[nH]c1=O | -0.23
3 | CC(=O)c1c(O)n(C2CCCCCC2)c(=O)[nH]c1=O | 0.12
4 | CN(C)c1ccc(/C=C2\CC3C4CC=C5CC(O)CCC5(C)C4CCC3(C)C2=O)cc1 (stereo not given) | -0.08
5 | CCC(=NCCc1ccccc1)c1c(O)n(C2CCCCC2)c(=O)[nH]c1=O | -3.36 (active)
